Bioassay records from PubChem BioAssay.
FadD28 binding = inhibitors of FadD28 bisubstrate probe binding, primary screen, biochemical, fluorescence polarization, single point; Mycobacterium tuberculosis FadD28 fatty-acid-AMP ligase; inhibition, % at 12.5 µM; hit rate 0.22% among 360,000; AID 588549, 2011; in the data active = inhibition above about 8.5%, passing the limit was not always enough
Mtb hypoxia inh = PubChem AID 1159583; hit rate 0.1% among 300,000; fluorescence inhibition, % (concentration not given with the values); M. tuberculosis hypoxia-regulated fluorescent reporter, fluorescence; in the data active = fluorescence inhibition mostly above about 23%, no sharp cut-off; inactive = mostly below about 17%
Rv3671c protease = Rv3671c serine protease inhibitors, primary screen, biochemical, fluorescence polarization, M. tuberculosis H37Rv. inhibition, % at 5.96 µM. hit rate 0.048% among 320,000; in the data active = inhibition above about 38%;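 also: extracellular domain of Rv3671c used as enzyme; 0% = enzyme with DMSO and 100% = no enzyme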
Mtb UGM inh = M. tuberculosis UGM enzyme inhibitors, primary screen, biochemical, fluorescence polarization, single point | UDP-galactopyranose mutase (Mycobacterium tuberculosis (strain ATCC 25618 / H37Rv)), … | purified UGM, fluorescence polarization probe displacement | inhibition, % at 10 µM | hit rate 0.06% among 320,000 | AID 504406, 2011; in the data active = inhibition above about 10%, passing the limit was not always enough
Target sequence (P9WIQ1 whole entry, looked up): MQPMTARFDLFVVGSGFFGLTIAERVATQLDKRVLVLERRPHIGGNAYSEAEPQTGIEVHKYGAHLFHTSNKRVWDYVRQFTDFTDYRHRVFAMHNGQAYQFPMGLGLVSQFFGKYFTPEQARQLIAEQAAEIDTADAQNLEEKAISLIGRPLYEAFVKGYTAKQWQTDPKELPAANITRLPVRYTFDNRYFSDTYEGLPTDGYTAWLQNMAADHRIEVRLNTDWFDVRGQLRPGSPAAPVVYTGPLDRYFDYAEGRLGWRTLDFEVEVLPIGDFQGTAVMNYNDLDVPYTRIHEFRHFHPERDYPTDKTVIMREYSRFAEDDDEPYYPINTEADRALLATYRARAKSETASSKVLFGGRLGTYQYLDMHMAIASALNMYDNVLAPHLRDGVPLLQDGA
GDH-TPI counter = GDH-TPI coupling enzyme inhibitors, primary screen, artefact control for M. tuberculosis FBA inhibitor project, biochemical, absorbance, full deck | AID 588335, 2011 | hit rate 1.2% among 360,000 | inhibition, % at 4.8 µM | GDH-TPI coupled enzyme counterscreen, NADH absorbance; in the data active = inhibition above about 30%;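 also: 0% = DMSO wells and 100% = wells lacking the enzyme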
FBA Mtb inh = Mtb FBA enzyme inhibitors, primary screen, biochemical, fluorescence, strain H37Rv; Fructose-bisphosphate aldolase (Mycobacterium tuberculosis (strain ATCC 25618 / H37Rv)), …; purified M. tuberculosis FBA, fluorescence read-out; inhibition, % at 1 µM; hit rate 2.3% among 360,000; in the data active = inhibition above about 27%;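 also: 0% = vehicle and 100% = reference inhibitor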
* hit, by the source's call. The list is not random: actives were taken first. Their share in the collection is about 3.5%.

For COc1ccc(-c2ccc(C#N)c(SCC(=O)OCc3ccccc3)n2)cc1OC the results were FadD28 binding -4, Mtb hypoxia inh 6, Rv3671c protease 1, Mtb UGM inh -1, GDH-TPI counter 23 and FBA Mtb inh active.
For O=C(NC1CC1)C1=CC(C2CCCCC2)CC(OCc2ccc(CO)cc2)O1 (stereo not given) the results were Mtb hypoxia inh 20.
`Cc1cnc(C)c(N2CCC(C(=O)NCc3ccco3)CC2)n1` gave FadD28 binding 0, Rv3671c protease -2, Mtb UGM inh 1, GDH-TPI counter 17 and FBA Mtb inh -3.
`CCC(=O)[C@@]1(C)C(C)CC2C3CCC4=CC(=O)C=C[C@]4(C)C3C(O)C[C@@]21C` (stereo not given in full) gave Mtb hypoxia inh 3.
For COC(=O)c1ccc(C2Nc3ccc(C(C)=NNC(=O)C(OC)c4ccccc4)cc3C3C=CCC32)cc1 (stereo not given) the results were Mtb hypoxia inh 2.
`O=C(C(=O)c1ccc(O)c(O)c1)c1ccc(O)c(O)c1` gave FadD28 binding -2, Mtb hypoxia inh 18, GDH-TPI counter 78* and FBA Mtb inh -6.
O=C(COc1ccc(S(=O)(=O)NC2CCCCC2)cc1)NCc1ccccn1 was read as FadD28 binding -1, Mtb hypoxia inh 7, Rv3671c protease 12, Mtb UGM inh -2, GDH-TPI counter 7 and FBA Mtb inh 2.
For COc1ccccc1-c1coc2c(CN3C(C)CCCC3C)c(O)ccc2c1=O (stereo not given) the results were FadD28 binding -2, Mtb hypoxia inh 3, Rv3671c protease 0, Mtb UGM inh -1, GDH-TPI counter 6 and FBA Mtb inh 20.
Screening CCOC(=O)/C(C#N)=C1/C=CN(C)C(C)=N1 returned FadD28 binding -1, Mtb hypoxia inh -2, Rv3671c protease -9, Mtb UGM inh 4, GDH-TPI counter 67* and FBA Mtb inh -2.
Screening c1cc(-c2ccc(CN3CCOCC3)cc2)n2ccnc2c1 returned FadD28 binding -2, GDH-TPI counter 8 and FBA Mtb inh active.
Screening COc1ccc(N2C(=O)CC(S/C(N)=N/N=C(C)c3cccs3)C2=O)cc1 (stereo not given) returned Mtb hypoxia inh 4.
Screening N#CCCCCn1ccc(NC(=O)c2ccc(Cl)cc2O)n1 returned FadD28 binding 0, Mtb hypoxia inh -12, Rv3671c protease 1, Mtb UGM inh 4, GDH-TPI counter 32* and FBA Mtb inh 12.
For Cc1cccn2c(=O)c(/C=C(\C#N)C(=O)NC3CCS(=O)(=O)C3)c(Oc3ccccc3Cl)nc12 (stereo not given) the results were FadD28 binding -4, Mtb hypoxia inh -7, Rv3671c protease -3, Mtb UGM inh 0, GDH-TPI counter 7 and FBA Mtb inh 18.
For S=c1[nH]nc(C2CCCCC2)n1N=Cc1ccccc1 the results were Mtb hypoxia inh 0.
`C#CC1(O)CCC2C3CCC4=CC(=O)CCC4=C3C=CC21C` (stereo not given) gave FadD28 binding 0, GDH-TPI counter 42* and FBA Mtb inh 14.
For O=C(NC(=Cc1ccc([N+](=O)[O-])cc1)C(=O)N1CCCCC1)c1ccccc1 the results were Mtb hypoxia inh 3.
`COc1cc(C=NO)c(Br)cc1OCC(=O)Nc1ccccc1C` gave Mtb hypoxia inh 9.
Oc1ccccc1C=Nc1ccccc1-c1nc2ccccc2[nH]1 was read as FadD28 binding -4, Mtb hypoxia inh 8, Rv3671c protease -8, Mtb UGM inh 1, GDH-TPI counter 18 and FBA Mtb inh 128*.
`CCOC(=O)/C=c1\s/c(=C\c2c(OC)ccc3ccccc23)c(=O)n1CC(=O)NCC1CCCO1` (stereo not given) gave FadD28 binding -2, Rv3671c protease -28, Mtb UGM inh 5, GDH-TPI counter 38* and FBA Mtb inh -3.
CCOC(=O)C1C2COc3cc(OC)ccc3C2N2C(=O)CN(CC3CCCO3)C(=O)[C@@]12C (stereo not given in full) was read as Mtb hypoxia inh 20.
CC(=O)Oc1ccc(/C=N/NC2=NS(=O)(=O)c3ccccc32)cc1 was read as FadD28 binding -1, Rv3671c protease -3, Mtb UGM inh 4, GDH-TPI counter 35* and FBA Mtb inh -1.
`CCOP(=O)(OCC)c1nc(-c2cccc3ccccc23)oc1N1CCCCC1` gave FadD28 binding -2, Mtb hypoxia inh -1, Rv3671c protease 4, Mtb UGM inh 1, GDH-TPI counter 2 and FBA Mtb inh 175*.
`COc1ccc2cc3cc(C(=O)NCCC(C)C)oc3nc2c1` gave FadD28 binding -1, Mtb hypoxia inh 1, Rv3671c protease 4, Mtb UGM inh 3, GDH-TPI counter 15 and FBA Mtb inh 134*.
`CCOc1cc(C(=O)NN=CC2CC=CCC2)cc(OCC)c1OCC` (stereo not given) gave Mtb hypoxia inh -9.
COc1cc(C=NNC(=O)C[n+]2ccccc2)cc(OC)c1OC was read as Mtb hypoxia inh 2.
Screening NC(=O)NN=Cc1c(Sc2nnnn2-c2ccccc2)nc2ccccn2c1=O returned Mtb hypoxia inh 19.
Screening Cc1ccc(/C=N/NC(=O)c2ccccn2)s1 returned FadD28 binding -1, Rv3671c protease -3, Mtb UGM inh 4, GDH-TPI counter 32* and FBA Mtb inh 0.
`N#Cc1ccc2c(c1)nc1ccccn12` gave FadD28 binding 0, Mtb hypoxia inh 11, Rv3671c protease 10, Mtb UGM inh -2, GDH-TPI counter 8 and FBA Mtb inh active.
COc1ccccc1-c1coc2c(CN3CCN(CCO)CC3)c(O)ccc2c1=O was read as FadD28 binding -2, Rv3671c protease -1, Mtb UGM inh 3, GDH-TPI counter 16 and FBA Mtb inh 152*.
`CCOc1cc(/C=C2/NC(=O)N(CC(=O)Nc3cccc(C)c3)C2=O)ccc1OCC(N)=O` gave FadD28 binding 4, Mtb hypoxia inh 9, Rv3671c protease -15, Mtb UGM inh -1, GDH-TPI counter 38* and FBA Mtb inh 3.
Screening CC1CN(C(C)CO)C(=O)c2cc(NC(=O)Nc3ccc(C(F)(F)F)cc3)ccc2OC1CN(C)S(=O)(=O)c1cccs1 (stereo not given) returned Mtb hypoxia inh 10.
`CCn1c(SCC(=O)NN=Cc2ccc(O)c(OC)c2)nc2ccccc21` gave Mtb hypoxia inh 0.
Screening Cn1cnnc1SCc1ccc(C(=O)N=Nc2c(O)n(C)c3ccccc23)cc1 returned FadD28 binding -1, Mtb hypoxia inh 8, Rv3671c protease -3, Mtb UGM inh -4, GDH-TPI counter 33* and FBA Mtb inh 2.
For CCCc1cc(=O)oc2cc(OCC(=O)OC)cc(OCC(=O)OC)c12 the results were Mtb hypoxia inh 4.
For O=C(O)CC1SC(=NN=CC2CC=CCC2)NC1=O (stereo not given) the results were Mtb hypoxia inh 7.
For Cc1n[nH]c(=S)n(N=Cc2cccs2)c1=O the results were Mtb hypoxia inh -4.
